Screening data from PubChem BioAssay.
IkB sig inh: inhibitors of IkB signaling in ABC-DLBCL cells; ABC-DLBCL IkBa-CBG/CBR dual luciferase ratio, 4 h; response scale: scaled: untreated 0%, proteasome inhibitor 100%; Potency, µM (titrated, usually from 57.1 µM), for the others: at the highest dose IkBa stabilization activation; 0.04% of 110,000 active; active means well fitted curve in the direction sought with a large enough effect in the signal ratio, not every such curve was filed as active; inconclusive means small, poorly fitted or top-dose-only effect, or a change in a side signal; the % refers to the signal ratio;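 further: the direction sought is a rising ratio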
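In this assay, an IκBα–CBG68 fusion accumulates when IKK-driven degradation is blocked; native CBR normalizes for cell number. OCI-Ly3 cells were treated 4 h with compound and doxycycline, then green and red light read after Chroma-Glo addition.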
Imprint erasure: induces erasure of genomic imprints in mouse ES cells; mouse ES Peg3-LacZ reporter, beta-gal luminescence, 40 h; Potency, µM (series often up to 60.7 µM), for the others: at the highest dose activity change, positive = activation, hits mostly activators; 0.02% of 110,000 active
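Gelatin-coated wells received 300 freshly trypsinized female ES cells with a Peg3LacZ-Neo reporter on the maternal allele, then incubated 40 hours at 37C. BetaGlo was added for 5 minutes at room temperature before a single luminescence read.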
p53ts 32C kill: p53ts cell cytotoxicity, permissive temperature; H1299-p53A138V at 32C, ATP luminescence viability, 24 h; Potency, µM (highest dose often 46.1 µM), for the others: top-dose activity change, negative = cytotoxicity, usual class: cytotoxic; 0.93% of 130,000 active;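 further: 0% = DMSO and -100% = full killing by reference compound; nearly all actives have a fitted effect of over 55% in size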
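H1299-p53 A138V cells (temperature-sensitive p53) exposed 24 h to up to 46 uM compound at 32C, where p53 is wild-type in conformation. Viability read as ATP luminescence and normalised to DMSO and 100 uM tamoxifen. AC50 fitted with the Hill equation.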
p53ts 39C tox: kills p53ts cells at the nonpermissive temperature | 1.5% of 130,000 active | H1299-p53A138V viability at 39C, ATP luminescence, 24 h | Potency, µM (titrated, usually from 46.1 µM), for inactives: at the top dose activity change, negative = cell killing, most hits filed as cytotoxic; further: on the % scale 0 is the no-effect control and ±100 the full control effect; nearly all actives have a fitted effect of over 55% in size
* hit, by the source's call; ! = not confirmed by another sample; [ ] = dose if it differs, or a comment. In the library only some 1.7% were active in any assay of this set; here they are far more common. Unless noted, the call rests on the fitted dose curve; in most records, active means well fitted curve in the direction sought with a large enough effect; inconclusive means small, poorly fitted or top-dose-only effect, or another doubt; inactive means no such curve, though single readings can be large; an effect the other way counts as inactive or inconclusive. Potency means the concentration at half of the fitted maximal effect.

Results for CC(=O)OC1C[C@@]2(C)C(c3ccoc3)C[C@H]3O[C@@]32[C@@]2(C)C(=O)C(O)=C3C(C)(C)C(=O)C=C[C@]3(C)C12 (some centres undefined) ?
Imprint erasure: -30%; p53ts 32C kill: 1.6µM*; p53ts 39C tox: inconclusive

What do the screens show for `C[C@@H](Cc1ccccc1)NCCC(c1ccccc1)c1ccccc1`?
IkB sig inh: -1%[25.6 µM]; Imprint erasure: 6%[16.8 µM]; p53ts 32C kill: 0%[20.6 µM]; p53ts 39C tox: 13µM*

How did O=C(CSc1oc(-c2ccccc2)nc1S(=O)(=O)c1ccc(Cl)cc1)Nc1ccc(F)cc1 do in these assays?
IkB sig inh: inconclusive; Imprint erasure: 5%[10.9 µM]; p53ts 32C kill: inconclusive; p53ts 39C tox: 13µM*

How did COc1cc(C=C(C#N)C#N)cc(O)c1O do in these assays?
IkB sig inh: 3%; Imprint erasure: -25%; p53ts 32C kill: -25%; p53ts 39C tox: -25%

What do the screens show for `Nc1ccccc1O.O.O=C(O)[C@H]1[O][Sb][O][C@H]1C(=O)O`?
IkB sig inh: inconclusive; Imprint erasure: 0.32µM*; p53ts 32C kill: 7%[9.22 µM]; p53ts 39C tox: inconclusive

What do the screens show for `COC1=C(C)C(=O)c2c(c(COC(N)=O)c3n2C[C@@H]2[C@@H]3N2C)C1=O` (some centres undefined)?
IkB sig inh: 3.2µM*; Imprint erasure: -39%[10.9 µM]; p53ts 32C kill: inconclusive; p53ts 39C tox: inconclusive

How did O=C(Nc1ccc2oc(-c3cccnc3)nc2c1)c1ccc(-c2cccc(Cl)c2)o1 do in these assays?
IkB sig inh: 1%; Imprint erasure: -7%[10.9 µM]; p53ts 32C kill: 2%; p53ts 39C tox: 8%

What do the screens show for `CCCCOc1ccc(CN2C(=O)C(=O)c3cc(C)ccc32)cc1OC`?
IkB sig inh: 3%; Imprint erasure: -34%[10.9 µM]; p53ts 32C kill: 12%; p53ts 39C tox: 10µM*

How did CSC([N-]/N=C/c1cccc(C)n1)=[S]=[Cu].CS[C@H]([S-])[N-]/N=C/c1cccc(C)n1 do in these assays?
IkB sig inh: inconclusive; p53ts 32C kill: 2µM*; p53ts 39C tox: inconclusive

What do the screens show for `N[C@H](Cn1cc(I)c(=O)[nH]c1=O)C(=O)O`?
IkB sig inh: 2%

Results for CC[C@]1(O)CC(O[C@@H]2CC(N(C)C)C(O)C(C)O2)c2c(cc3c(c2O)C(=O)c2c(O)cccc2C3=O)C1C(=O)OC (some centres undefined) ?
Imprint erasure: -41%; p53ts 32C kill: -17%; p53ts 39C tox: inconclusive

What do the screens show for `Cc1ccc(Cl)cc1N1CCN(C(=O)C2CCN(Cc3nc(-c4ccc(Cl)cc4)oc3C)CC2)CC1`?
IkB sig inh: inconclusive; Imprint erasure: -15%[10.9 µM]; p53ts 32C kill: 4%; p53ts 39C tox: 13µM*

How did COc1ccc2c(c1)[C@]13CCCC[C@@H]1[C@H](C2)NCC3 do in these assays?
IkB sig inh: -2%; p53ts 32C kill: 18%; p53ts 39C tox: -10%

How did O=C(O)[C@H]1[C@H](C(=O)O)[C@H]2CC[C@@H]1O2 do in these assays?
IkB sig inh: inconclusive; p53ts 32C kill: 31%; p53ts 39C tox: 18%

How did CC(CCc1ccccc1)NC(C)C(O)c1ccc(O)cc1 (centres undefined) do in these assays?
Imprint erasure: -10%; p53ts 32C kill: 4%; p53ts 39C tox: 5%

How did O=c1cccc2n1C[C@H]1C[C@@H]2CN(CCO)C1 do in these assays?
IkB sig inh: 0%[11.4 µM]

What do the screens show for `CN(C)c1ccc(N=O)cc1`?
IkB sig inh: inconclusive; Imprint erasure: inconclusive; p53ts 32C kill: 1%[1.84 µM]; p53ts 39C tox: inconclusive

What do the screens show for `O=C(O)C1=CCCN(CCOC(c2ccc(C(F)(F)F)cc2)c2ccc(C(F)(F)F)cc2)C1`?
IkB sig inh: 1%; Imprint erasure: -10%; p53ts 32C kill: 12%; p53ts 39C tox: -19%

What do the screens show for `C=CCCN1C[C@@H]2C[C@H](C1)c1cccc(=O)n1C2`?
IkB sig inh: 2%[11.4 µM]

What do the screens show for `CC1=C(O)C(=O)[C@H]2O[C@@H]2C1=O`?
IkB sig inh: inconclusive; Imprint erasure: -28%; p53ts 32C kill: 16µM*; p53ts 39C tox: inconclusive

What do the screens show for `C=CCN1CCc2cccc3c2[C@@H]1Cc1ccc(O)c(O)c1-3`?
IkB sig inh: 25%; p53ts 32C kill: inconclusive; p53ts 39C tox: inconclusive

How did CC(C)(C)c1ccc(C(=O)Nc2ccc3nc(SCC(=O)N4CCCC4)sc3c2)cc1 do in these assays?
IkB sig inh: inconclusive; Imprint erasure: -14%[10.9 µM]; p53ts 32C kill: 13µM*; p53ts 39C tox: 3.2µM*

Results for Ic1ccccc1CN[C@@H]1C2CCN(CC2)[C@H]1C(c1ccccc1)c1ccccc1 ?
IkB sig inh: -14%; p53ts 32C kill: inconclusive; p53ts 39C tox: 20µM*

Results for Cc1ccc2oc(-c3ccc(Cl)cc3)c(O)c(=O)c2c1 ?
IkB sig inh: 5µM*; Imprint erasure: -12%[10.9 µM]; p53ts 32C kill: -18%; p53ts 39C tox: inconclusive

How did Cc1ccc(Cl)cc1NC(=O)NCc1cccn1Cc1ccc(F)cc1 do in these assays?
IkB sig inh: -2%; Imprint erasure: -1%[10.9 µM]; p53ts 32C kill: inconclusive; p53ts 39C tox: 10µM*

What do the screens show for `Nc1ccc(CCN2CCN(c3cccc(C(F)(F)F)c3)CC2)cc1`?
IkB sig inh: 3%; Imprint erasure: -9%; p53ts 32C kill: -11%; p53ts 39C tox: -11%

What do the screens show for `Cn1ncnc2c(=O)n(C)c(=O)nc1-2`?
IkB sig inh: inconclusive; Imprint erasure: -34%; p53ts 32C kill: 0.79µM*; p53ts 39C tox: 5µM*

How did NC(N)=Nc1ccc2[nH]c3c(c2c1)C[C@]1(O)[C@@H]2Cc4ccc(O)c5c4[C@]1(CCN2CC1CC1)[C@H]3O5 do in these assays?
IkB sig inh: 0%; p53ts 32C kill: 13µM*; p53ts 39C tox: 25µM*

How did O=c1ccc2cc(O[C@@H]3O[C@@H](CO)[C@@H](O)[C@@H](O)[C@H]3O)c(O)cc2o1 do in these assays?
IkB sig inh: 2%[11.4 µM]

How did CC(C)(C)c1cc(C=C(C#N)C#N)cc(C(C)(C)C)c1O do in these assays?
IkB sig inh: inconclusive; Imprint erasure: -30%; p53ts 32C kill: 10µM*; p53ts 39C tox: -23%

What do the screens show for `OC[C@H]1CCCN2CCCC[C@@H]12`?
IkB sig inh: -1%[11.4 µM]
